# Assay results taken from publication PMC7862700, “An all-to-all approach to the identification of sequence-specific readers for epigenetic DNA modifications on cytosine”.
# Columns and labels:
# Assay in all cases: DAPPL (digital affinity profiling via proximity ligation, sequencing); 10 mM Tris-HCl pH 7.5, 50 mM NaCl, 1 mM DTT, 4% glycerol, room temperature, 30 min; GST-TFs on glutathione beads, 16-mer random dsDNA library, 0.1% formaldehyde crosslink after washing; high values mean tight binding
# FLI1 = target: T1, FLI1 (Homo sapiens, UniProt Q01543 1-452); details: protein: recombinant; tags: N-terminal GST; dsDNA, one strand shown
# T1 sequence: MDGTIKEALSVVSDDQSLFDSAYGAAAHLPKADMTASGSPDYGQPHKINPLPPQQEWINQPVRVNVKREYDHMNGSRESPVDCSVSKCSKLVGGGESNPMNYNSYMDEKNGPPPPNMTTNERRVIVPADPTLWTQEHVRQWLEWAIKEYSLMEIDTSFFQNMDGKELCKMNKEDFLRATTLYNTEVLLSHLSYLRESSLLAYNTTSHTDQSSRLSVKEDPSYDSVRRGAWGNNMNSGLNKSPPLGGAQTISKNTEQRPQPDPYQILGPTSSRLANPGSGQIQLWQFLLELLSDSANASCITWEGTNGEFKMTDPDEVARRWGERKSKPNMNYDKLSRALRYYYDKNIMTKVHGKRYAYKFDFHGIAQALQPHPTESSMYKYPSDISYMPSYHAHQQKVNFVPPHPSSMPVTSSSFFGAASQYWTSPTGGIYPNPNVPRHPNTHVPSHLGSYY
# How it was run: (§1)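 GST fusions of human transcription factors were expressed in yeast and captured with glutathione beads. Once given DNA barcodes and pooled alongside a tag-only sample, they were incubated for 30 min at room temperature with 200 nmole of a random double-stranded 16-mer DNA library in Tris/NaCl/DTT/glycerol buffer, then washed, crosslinked (0.1% formaldehyde), proximity-ligated, PCR-amplified and sequenced on an Illumina NextSeq500. The binding signal of each hexamer is its read frequency for a factor divided by its frequency for the tag-only sample.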
# ELK1 = target: T2, ELK1 (Homo sapiens, UniProt P19419 1-428); details: protein: recombinant; tags: N-terminal GST; dsDNA, one strand shown
# T2 sequence: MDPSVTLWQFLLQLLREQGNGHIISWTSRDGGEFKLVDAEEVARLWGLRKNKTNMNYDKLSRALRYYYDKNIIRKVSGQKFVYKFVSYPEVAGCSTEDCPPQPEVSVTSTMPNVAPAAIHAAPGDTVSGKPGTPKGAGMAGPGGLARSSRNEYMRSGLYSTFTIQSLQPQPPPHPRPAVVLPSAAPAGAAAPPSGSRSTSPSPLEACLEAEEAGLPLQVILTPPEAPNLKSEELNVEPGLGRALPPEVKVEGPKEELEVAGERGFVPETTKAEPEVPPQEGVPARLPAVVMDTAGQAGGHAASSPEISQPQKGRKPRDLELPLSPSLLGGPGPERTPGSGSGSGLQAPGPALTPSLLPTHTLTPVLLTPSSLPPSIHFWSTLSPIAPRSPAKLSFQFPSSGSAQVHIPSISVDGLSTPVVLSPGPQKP
# How it was run: as §1
# GABPA = target: T3, GABPA (Homo sapiens, UniProt Q06546 1-454); details: protein: recombinant; tags: N-terminal GST; dsDNA, one strand shown
# T3 sequence: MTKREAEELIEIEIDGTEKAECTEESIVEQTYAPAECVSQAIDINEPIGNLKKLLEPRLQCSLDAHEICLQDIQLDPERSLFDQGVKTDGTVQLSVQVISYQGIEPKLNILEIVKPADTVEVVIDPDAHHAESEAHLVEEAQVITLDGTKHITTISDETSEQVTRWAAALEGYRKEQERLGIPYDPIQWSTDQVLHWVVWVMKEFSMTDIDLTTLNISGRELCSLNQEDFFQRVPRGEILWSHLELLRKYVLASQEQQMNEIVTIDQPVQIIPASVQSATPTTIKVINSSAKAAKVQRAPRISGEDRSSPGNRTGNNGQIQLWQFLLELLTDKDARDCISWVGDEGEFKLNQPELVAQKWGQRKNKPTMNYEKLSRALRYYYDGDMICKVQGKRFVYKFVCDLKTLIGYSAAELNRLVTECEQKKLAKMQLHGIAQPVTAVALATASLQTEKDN
# How it was run: as §1
# ERG = target: T4, ERG (Homo sapiens, UniProt P11308 1-479); details: protein: recombinant; tags: N-terminal GST; dsDNA, one strand shown
# T4 sequence: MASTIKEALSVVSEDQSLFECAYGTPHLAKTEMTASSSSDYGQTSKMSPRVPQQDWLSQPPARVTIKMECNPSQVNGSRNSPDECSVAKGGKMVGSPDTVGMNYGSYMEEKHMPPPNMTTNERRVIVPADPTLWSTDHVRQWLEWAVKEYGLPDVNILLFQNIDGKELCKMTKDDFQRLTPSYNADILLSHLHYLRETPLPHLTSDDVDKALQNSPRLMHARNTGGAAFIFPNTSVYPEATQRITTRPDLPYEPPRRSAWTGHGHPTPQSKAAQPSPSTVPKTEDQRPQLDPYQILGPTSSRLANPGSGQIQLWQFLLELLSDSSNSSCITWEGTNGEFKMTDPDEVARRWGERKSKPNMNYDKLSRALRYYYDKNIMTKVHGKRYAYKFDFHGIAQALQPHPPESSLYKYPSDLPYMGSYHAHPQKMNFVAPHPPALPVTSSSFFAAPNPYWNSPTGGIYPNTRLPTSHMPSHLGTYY
# How it was run: as §1
# ELF1 = ELF1 (Homo sapiens, UniProt P32519 1-619); details: protein: recombinant; tags: N-terminal GST; dsDNA, one strand shown
# Chain of ELF1 (P32519 whole entry): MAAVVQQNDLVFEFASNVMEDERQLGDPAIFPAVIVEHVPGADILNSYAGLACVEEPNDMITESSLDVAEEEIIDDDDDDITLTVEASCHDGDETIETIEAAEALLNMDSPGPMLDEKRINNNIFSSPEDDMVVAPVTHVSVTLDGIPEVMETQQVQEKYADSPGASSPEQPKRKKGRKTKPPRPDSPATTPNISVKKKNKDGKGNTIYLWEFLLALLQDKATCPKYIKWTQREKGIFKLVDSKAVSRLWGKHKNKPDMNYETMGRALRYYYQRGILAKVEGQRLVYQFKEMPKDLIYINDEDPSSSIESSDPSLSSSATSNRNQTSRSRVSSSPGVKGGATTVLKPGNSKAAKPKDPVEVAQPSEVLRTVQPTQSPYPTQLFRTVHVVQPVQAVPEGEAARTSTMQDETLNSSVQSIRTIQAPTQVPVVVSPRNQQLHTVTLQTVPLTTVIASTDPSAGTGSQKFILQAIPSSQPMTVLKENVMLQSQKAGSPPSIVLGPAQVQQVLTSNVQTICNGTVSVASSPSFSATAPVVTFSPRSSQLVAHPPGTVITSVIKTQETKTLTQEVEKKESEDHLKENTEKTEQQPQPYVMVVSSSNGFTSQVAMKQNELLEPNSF
# How it was run: as §1
# EHF = target: T5, EHF (Homo sapiens, UniProt Q9NZC4 1-300); details: protein: recombinant; tags: N-terminal GST; dsDNA, one strand shown
# T5 sequence: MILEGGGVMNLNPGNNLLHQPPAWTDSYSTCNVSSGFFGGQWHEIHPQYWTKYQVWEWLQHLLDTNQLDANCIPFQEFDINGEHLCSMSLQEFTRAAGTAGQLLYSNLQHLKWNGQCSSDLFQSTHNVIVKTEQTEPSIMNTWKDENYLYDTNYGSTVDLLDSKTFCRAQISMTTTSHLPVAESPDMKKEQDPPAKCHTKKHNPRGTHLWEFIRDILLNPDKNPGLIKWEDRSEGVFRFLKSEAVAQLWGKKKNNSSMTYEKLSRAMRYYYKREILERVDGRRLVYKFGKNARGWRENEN
# How it was run: as §1
# SPI1 = SPI1 (Homo sapiens, UniProt P17947 1-270); details: protein: recombinant; tags: N-terminal GST; dsDNA, one strand shown
# How it was run: as §1
# SPIB = SPIB (Homo sapiens, UniProt Q01892 1-262); details: protein: recombinant; tags: N-terminal GST; dsDNA, one strand shown
# Chain of SPIB (Q01892 whole entry): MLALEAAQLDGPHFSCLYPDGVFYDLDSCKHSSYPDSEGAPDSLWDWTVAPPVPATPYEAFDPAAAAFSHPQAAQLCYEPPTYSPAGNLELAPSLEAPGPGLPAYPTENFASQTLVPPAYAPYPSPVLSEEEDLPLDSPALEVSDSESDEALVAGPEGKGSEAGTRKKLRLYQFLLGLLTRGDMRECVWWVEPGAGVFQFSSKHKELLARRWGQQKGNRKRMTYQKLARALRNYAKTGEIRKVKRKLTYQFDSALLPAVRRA
# How it was run: as §1
# ELK3 = target: T6, ELK3 (Homo sapiens, UniProt P41970 1-407); details: protein: recombinant; tags: N-terminal GST; dsDNA, one strand shown
# T6 sequence: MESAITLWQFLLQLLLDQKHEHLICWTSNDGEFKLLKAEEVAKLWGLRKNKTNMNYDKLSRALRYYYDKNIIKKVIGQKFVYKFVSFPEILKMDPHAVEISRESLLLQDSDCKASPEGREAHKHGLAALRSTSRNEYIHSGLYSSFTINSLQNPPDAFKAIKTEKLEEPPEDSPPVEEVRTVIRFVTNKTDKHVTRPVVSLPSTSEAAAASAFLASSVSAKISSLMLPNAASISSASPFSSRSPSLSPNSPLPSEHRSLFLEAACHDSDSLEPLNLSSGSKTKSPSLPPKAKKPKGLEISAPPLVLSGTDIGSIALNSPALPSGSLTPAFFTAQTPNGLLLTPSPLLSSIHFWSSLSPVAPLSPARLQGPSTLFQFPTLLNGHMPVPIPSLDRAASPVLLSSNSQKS
# How it was run: as §1
# FEV = target: T7, FEV (Homo sapiens, UniProt Q99581 1-238); details: protein: recombinant; tags: N-terminal GST; dsDNA, one strand shown
# T7 sequence: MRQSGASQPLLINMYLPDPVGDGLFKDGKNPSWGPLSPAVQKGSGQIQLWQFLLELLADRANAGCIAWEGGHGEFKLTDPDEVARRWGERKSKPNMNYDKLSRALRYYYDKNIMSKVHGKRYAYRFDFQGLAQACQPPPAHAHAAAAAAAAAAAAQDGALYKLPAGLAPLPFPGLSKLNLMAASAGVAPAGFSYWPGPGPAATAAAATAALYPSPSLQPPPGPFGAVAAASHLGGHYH
# How it was run: as §1
# ETV5 = ETV5 (Homo sapiens, UniProt P41161 1-510); details: protein: recombinant; tags: N-terminal GST; dsDNA, one strand shown
# Chain of ETV5 (P41161 whole entry): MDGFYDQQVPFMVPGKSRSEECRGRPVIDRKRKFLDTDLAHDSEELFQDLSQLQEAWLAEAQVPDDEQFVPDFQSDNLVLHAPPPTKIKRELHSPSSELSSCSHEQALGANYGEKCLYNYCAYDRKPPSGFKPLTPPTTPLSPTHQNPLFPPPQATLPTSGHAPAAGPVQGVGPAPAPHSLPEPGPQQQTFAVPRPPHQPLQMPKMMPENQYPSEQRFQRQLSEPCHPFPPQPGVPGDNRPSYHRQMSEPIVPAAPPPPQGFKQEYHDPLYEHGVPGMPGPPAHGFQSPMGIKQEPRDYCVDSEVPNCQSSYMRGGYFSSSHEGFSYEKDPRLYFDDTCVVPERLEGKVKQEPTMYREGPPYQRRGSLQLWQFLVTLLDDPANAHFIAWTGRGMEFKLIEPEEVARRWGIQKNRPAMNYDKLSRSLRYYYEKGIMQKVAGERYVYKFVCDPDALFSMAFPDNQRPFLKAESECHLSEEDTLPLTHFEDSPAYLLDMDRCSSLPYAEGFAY
# How it was run: as §1
# HSF1 = HSF1 (Homo sapiens, UniProt Q00613 1-529); details: protein: recombinant; tags: N-terminal GST; chain copies: 3; dsDNA, one strand shown
# Chain of HSF1 (Q00613 whole entry): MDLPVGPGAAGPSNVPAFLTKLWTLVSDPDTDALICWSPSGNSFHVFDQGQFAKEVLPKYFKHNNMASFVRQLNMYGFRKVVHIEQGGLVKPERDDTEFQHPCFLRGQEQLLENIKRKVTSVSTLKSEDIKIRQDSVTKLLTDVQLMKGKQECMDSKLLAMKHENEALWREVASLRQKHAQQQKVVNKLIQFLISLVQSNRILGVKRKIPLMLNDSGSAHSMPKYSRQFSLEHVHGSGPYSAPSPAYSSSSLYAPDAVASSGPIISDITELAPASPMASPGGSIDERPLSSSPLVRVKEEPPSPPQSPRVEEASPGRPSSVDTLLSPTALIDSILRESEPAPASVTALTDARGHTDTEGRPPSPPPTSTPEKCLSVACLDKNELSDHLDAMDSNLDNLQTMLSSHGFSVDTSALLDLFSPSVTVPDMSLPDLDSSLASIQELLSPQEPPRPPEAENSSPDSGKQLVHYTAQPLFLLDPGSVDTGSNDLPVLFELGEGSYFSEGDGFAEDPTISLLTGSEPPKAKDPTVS
# How it was run: as §1
# SPIC = target: T8, SPIC (Homo sapiens, UniProt Q8N5J4 1-248); details: protein: recombinant; tags: N-terminal GST; dsDNA, one strand shown
# T8 sequence: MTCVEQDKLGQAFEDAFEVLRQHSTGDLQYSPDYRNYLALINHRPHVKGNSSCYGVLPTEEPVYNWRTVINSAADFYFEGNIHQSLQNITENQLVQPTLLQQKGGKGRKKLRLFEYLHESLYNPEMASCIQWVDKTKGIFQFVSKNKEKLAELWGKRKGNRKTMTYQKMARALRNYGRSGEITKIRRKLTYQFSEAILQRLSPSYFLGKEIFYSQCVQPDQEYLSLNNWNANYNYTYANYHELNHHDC
# How it was run: as §1
# ELF4 = ELF4 (Homo sapiens, UniProt Q99607 1-663); details: protein: recombinant; tags: N-terminal GST; dsDNA, one strand shown
# Chain of ELF4 (Q99607 whole entry): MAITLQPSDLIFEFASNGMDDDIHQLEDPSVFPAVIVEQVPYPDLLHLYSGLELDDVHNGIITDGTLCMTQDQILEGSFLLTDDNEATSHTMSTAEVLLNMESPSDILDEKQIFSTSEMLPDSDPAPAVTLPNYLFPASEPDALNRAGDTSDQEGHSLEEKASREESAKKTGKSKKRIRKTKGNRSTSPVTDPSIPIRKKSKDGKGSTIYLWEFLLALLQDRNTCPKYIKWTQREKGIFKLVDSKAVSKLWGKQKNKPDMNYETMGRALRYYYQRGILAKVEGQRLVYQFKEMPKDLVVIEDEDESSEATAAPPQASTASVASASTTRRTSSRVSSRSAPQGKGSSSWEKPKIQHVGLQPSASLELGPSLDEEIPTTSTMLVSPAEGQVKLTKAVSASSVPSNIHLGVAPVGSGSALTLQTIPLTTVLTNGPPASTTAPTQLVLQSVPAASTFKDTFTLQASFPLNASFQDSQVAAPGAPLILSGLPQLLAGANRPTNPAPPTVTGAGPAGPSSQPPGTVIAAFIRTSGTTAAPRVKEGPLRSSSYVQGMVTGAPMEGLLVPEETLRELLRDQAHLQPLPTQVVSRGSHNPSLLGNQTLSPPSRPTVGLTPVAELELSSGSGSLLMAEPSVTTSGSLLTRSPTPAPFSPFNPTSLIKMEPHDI
# How it was run: as §1
# ELK4 = target: T9, ELK4 (Homo sapiens, UniProt P28324-2 1-405); details: protein: recombinant; tags: N-terminal GST; dsDNA, one strand shown
# T9 sequence: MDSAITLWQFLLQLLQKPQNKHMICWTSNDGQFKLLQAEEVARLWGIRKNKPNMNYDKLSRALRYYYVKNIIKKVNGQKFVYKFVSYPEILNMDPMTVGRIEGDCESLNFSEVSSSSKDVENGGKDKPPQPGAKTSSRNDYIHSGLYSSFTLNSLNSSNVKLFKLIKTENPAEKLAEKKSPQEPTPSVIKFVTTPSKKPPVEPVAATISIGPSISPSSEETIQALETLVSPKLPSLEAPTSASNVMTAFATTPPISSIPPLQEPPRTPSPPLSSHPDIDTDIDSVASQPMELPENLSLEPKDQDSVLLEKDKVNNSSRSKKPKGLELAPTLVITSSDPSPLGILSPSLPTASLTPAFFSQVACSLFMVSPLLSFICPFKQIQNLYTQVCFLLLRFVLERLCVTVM
# How it was run: as §1
# ETV2 = target: T10, ETV2 (Homo sapiens, UniProt O00321 1-342); details: protein: recombinant; tags: N-terminal GST; dsDNA, one strand shown
# T10 sequence: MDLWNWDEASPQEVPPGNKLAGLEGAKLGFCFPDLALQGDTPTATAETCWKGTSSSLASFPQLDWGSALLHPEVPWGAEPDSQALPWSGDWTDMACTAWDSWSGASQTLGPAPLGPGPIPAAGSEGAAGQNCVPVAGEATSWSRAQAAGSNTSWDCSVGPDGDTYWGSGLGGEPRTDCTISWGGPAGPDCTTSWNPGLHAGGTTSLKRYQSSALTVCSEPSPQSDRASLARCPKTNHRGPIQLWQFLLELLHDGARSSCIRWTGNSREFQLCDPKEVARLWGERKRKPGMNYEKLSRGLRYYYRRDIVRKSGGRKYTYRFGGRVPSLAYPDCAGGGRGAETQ
# How it was run: as §1
# ELF3 = target: T11, ELF3 (Homo sapiens, UniProt P78545 1-371); details: protein: recombinant; tags: N-terminal GST; dsDNA, one strand shown
# T11 sequence: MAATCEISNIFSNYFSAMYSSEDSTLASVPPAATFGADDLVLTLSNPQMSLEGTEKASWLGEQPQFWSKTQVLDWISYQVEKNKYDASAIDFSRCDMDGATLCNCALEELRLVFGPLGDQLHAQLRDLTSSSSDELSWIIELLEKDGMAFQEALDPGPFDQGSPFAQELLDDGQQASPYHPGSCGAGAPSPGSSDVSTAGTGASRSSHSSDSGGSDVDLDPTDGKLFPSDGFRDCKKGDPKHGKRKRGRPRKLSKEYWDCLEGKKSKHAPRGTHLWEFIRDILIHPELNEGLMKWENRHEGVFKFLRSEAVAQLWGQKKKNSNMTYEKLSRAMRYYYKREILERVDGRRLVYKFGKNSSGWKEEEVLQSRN
# How it was run: as §1
# CRX = CRX (Homo sapiens, UniProt O43186 1-299); details: protein: recombinant; tags: N-terminal GST; dsDNA, one strand shown
# Chain of CRX (O43186 whole entry): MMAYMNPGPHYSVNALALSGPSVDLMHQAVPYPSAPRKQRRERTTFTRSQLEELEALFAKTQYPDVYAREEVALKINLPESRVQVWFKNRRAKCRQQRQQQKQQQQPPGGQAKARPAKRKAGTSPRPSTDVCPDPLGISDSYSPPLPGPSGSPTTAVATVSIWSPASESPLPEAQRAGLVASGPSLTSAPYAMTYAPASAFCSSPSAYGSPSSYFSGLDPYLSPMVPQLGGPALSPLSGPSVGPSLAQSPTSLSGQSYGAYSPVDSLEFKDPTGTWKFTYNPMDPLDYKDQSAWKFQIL
# How it was run: as §1
# ETV1 = ETV1 (Homo sapiens, UniProt P50549 1-477); details: protein: recombinant; tags: N-terminal GST; dsDNA, one strand shown
# Chain of ETV1 (P50549 whole entry): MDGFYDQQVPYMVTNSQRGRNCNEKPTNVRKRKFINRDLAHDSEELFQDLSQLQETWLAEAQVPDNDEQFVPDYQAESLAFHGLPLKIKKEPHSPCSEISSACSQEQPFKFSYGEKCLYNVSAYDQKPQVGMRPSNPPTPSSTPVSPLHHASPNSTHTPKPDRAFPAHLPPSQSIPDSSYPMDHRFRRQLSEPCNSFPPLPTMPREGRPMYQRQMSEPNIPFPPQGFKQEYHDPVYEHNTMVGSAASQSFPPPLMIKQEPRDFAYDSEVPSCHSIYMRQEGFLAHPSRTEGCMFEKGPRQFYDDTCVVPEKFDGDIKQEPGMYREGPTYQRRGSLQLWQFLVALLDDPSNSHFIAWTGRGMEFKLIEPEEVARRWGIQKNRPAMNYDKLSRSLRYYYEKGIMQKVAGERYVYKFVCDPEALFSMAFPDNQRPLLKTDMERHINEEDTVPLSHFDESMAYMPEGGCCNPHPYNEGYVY
# How it was run: as §1
sequence,measurement,setting,value
CTTTAA,binding signal,FLI1,"1.37 fold enrichment (6-mer frequency, TF over GST control)"
same,binding signal,ELK1,"1.27 fold enrichment (6-mer frequency, TF over GST control)"
same,binding signal,GABPA,"1.28 fold enrichment (6-mer frequency, TF over GST control)"
same,binding signal,ERG,"1.27 fold enrichment (6-mer frequency, TF over GST control)"
same,binding signal,ELF1,"1.33 fold enrichment (6-mer frequency, TF over GST control)"
same,binding signal,EHF,"1.2 fold enrichment (6-mer frequency, TF over GST control)"
same,binding signal,SPI1,"1.39 fold enrichment (6-mer frequency, TF over GST control)"
same,binding signal,SPIB,"1.19 fold enrichment (6-mer frequency, TF over GST control)"
same,binding signal,ELK3,"1.28 fold enrichment (6-mer frequency, TF over GST control)"
same,binding signal,FEV,"1.23 fold enrichment (6-mer frequency, TF over GST control)"
same,binding signal,ETV5,"1.24 fold enrichment (6-mer frequency, TF over GST control)"
same,binding signal,HSF1,"1.58 fold enrichment (6-mer frequency, TF over GST control)"
same,binding signal,SPIC,"1.36 fold enrichment (6-mer frequency, TF over GST control)"
same,binding signal,ELF4,"1.26 fold enrichment (6-mer frequency, TF over GST control)"
same,binding signal,ELK4,"1.28 fold enrichment (6-mer frequency, TF over GST control)"
same,binding signal,ETV2,"1.27 fold enrichment (6-mer frequency, TF over GST control)"
same,binding signal,ELF3,"1.39 fold enrichment (6-mer frequency, TF over GST control)"
same,binding signal,CRX,"2.25 fold enrichment (6-mer frequency, TF over GST control)"
same,binding signal,ETV1,"1.3 fold enrichment (6-mer frequency, TF over GST control)"
